Test in all cases: log2 ratio of Biotin-Ahx-Ub-VS probe labelling (fragment/DMSO); higher = less target engagement (more negative = stronger competition), active = hit call of the paper (q ≤ 0.05, log2 ratio ≤ -1)
What all share (settings): compound concentration: 200 uM; treatment time: 3 h

For assay [1], the target named is T1, OTUD6B (UniProt Q8N6M0).
T1 sequence (whole entry): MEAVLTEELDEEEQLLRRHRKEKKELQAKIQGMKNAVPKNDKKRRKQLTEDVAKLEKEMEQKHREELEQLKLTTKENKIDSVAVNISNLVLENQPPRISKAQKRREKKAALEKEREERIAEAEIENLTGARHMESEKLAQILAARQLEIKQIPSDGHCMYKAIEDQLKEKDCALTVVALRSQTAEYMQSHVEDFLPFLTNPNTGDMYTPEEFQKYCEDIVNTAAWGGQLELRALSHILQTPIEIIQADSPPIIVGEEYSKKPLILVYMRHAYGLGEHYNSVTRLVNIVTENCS
The gist of the method: (§1)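 The table lists average log2 ratios of fragment over vehicle, from an unpaired t-test on global-median-normalised Spectronaut label-free quantities. Proteins with ≥2 unique peptides were used. Samples were HEK293T lysate (495 µg) treated in triplicate with fragment at 200 µM or vehicle for 3 h, then with Biotin-Ahx-Ub-VS (0.5 µM final) for 1 h, with labelled DUBs NeutrAvidin-enriched and run by diaPASEF LC-MS/MS.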

For assay [2], the target named is T2, OTUD7B (UniProt Q6GQQ9).
T2 sequence (whole entry): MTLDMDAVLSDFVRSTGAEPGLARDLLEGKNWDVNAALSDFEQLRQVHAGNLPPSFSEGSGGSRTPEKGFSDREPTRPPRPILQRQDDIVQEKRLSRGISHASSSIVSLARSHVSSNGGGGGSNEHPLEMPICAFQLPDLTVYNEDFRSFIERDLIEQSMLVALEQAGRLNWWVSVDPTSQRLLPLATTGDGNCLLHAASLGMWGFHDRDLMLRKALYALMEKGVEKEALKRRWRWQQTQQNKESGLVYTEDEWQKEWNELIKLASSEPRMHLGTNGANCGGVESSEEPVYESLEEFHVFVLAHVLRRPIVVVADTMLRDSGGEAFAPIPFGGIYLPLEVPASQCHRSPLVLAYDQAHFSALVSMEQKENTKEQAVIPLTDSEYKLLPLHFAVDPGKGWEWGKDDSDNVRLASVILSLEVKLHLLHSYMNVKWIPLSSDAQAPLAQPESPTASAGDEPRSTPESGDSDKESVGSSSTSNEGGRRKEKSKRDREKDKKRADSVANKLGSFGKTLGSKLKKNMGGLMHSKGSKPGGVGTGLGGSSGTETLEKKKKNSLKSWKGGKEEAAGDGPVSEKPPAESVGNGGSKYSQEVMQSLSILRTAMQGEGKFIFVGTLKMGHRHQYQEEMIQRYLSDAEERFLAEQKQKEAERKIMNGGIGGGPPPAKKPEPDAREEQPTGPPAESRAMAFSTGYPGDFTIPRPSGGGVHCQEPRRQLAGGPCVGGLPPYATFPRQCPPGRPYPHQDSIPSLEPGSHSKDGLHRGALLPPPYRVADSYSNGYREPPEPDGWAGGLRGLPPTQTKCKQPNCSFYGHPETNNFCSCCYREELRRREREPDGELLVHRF
The gist of the method:
as §1

In assay [3] the target is PRPF8 (UniProt Q6P2Q9). The gist of the method: as §1
Assay [4] addresses T3, PSMD7 (UniProt P51665).
T3 sequence (whole entry): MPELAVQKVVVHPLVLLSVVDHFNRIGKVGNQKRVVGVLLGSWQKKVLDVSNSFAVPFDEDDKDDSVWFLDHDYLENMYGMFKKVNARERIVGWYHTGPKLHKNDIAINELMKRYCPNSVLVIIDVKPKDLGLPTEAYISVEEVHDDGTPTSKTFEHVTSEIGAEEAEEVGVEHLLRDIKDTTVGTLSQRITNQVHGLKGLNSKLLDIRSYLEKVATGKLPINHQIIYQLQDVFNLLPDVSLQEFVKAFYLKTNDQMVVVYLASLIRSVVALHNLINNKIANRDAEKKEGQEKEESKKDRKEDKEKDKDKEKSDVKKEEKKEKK
The gist of the method:
as §1

The target in assay [5] is UCHL1 (UniProt P09936). The method in brief:
as §1

The target of assay [6] is T4, UCHL3 (UniProt P15374).
T4 sequence (whole entry): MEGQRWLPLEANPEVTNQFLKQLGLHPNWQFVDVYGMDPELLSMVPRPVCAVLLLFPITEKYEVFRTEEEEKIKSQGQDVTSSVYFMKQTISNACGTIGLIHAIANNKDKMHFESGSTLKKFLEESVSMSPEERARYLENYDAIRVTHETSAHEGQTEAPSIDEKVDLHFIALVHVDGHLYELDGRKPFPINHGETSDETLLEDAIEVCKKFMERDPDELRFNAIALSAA
The gist of the method: as §1

The target of assay [7] is T5, UCHL5 (UniProt Q9Y5K5).
T5 sequence (whole entry): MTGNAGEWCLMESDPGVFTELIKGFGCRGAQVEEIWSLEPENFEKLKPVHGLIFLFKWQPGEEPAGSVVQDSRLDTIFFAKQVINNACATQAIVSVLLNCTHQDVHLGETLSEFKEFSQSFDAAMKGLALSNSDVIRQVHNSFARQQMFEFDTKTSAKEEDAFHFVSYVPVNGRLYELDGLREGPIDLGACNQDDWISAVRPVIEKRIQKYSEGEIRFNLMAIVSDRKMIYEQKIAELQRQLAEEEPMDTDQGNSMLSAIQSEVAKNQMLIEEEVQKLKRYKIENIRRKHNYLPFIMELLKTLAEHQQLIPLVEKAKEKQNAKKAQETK
The gist of the method:
as §1

For assay [8], the target named is USP10 (UniProt Q14694). The method in brief: as §1
USP10, sequence (Q14694 whole entry): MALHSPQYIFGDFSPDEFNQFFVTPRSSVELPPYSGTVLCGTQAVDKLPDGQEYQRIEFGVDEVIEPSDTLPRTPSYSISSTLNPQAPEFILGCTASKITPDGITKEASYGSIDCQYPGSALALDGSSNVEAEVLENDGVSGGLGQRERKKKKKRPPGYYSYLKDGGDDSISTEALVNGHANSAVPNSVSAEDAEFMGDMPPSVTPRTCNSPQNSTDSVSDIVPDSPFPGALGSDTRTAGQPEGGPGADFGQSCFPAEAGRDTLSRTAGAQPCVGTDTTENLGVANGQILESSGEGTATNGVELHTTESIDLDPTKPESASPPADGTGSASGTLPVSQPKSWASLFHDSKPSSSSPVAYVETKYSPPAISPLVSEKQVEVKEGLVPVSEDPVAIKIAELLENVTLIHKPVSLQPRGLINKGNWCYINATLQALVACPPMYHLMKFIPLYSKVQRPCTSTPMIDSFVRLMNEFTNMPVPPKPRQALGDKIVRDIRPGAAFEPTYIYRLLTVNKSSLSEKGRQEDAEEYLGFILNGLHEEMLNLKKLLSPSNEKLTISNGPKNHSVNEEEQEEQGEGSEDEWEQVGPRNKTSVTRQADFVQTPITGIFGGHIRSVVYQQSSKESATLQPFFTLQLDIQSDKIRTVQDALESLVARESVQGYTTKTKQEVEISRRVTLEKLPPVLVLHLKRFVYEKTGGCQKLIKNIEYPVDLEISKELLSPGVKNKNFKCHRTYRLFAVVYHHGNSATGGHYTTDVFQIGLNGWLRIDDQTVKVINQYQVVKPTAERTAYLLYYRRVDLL
In assay [9] the target is T6, USP15 (UniProt Q9Y4E8).
T6 sequence (whole entry): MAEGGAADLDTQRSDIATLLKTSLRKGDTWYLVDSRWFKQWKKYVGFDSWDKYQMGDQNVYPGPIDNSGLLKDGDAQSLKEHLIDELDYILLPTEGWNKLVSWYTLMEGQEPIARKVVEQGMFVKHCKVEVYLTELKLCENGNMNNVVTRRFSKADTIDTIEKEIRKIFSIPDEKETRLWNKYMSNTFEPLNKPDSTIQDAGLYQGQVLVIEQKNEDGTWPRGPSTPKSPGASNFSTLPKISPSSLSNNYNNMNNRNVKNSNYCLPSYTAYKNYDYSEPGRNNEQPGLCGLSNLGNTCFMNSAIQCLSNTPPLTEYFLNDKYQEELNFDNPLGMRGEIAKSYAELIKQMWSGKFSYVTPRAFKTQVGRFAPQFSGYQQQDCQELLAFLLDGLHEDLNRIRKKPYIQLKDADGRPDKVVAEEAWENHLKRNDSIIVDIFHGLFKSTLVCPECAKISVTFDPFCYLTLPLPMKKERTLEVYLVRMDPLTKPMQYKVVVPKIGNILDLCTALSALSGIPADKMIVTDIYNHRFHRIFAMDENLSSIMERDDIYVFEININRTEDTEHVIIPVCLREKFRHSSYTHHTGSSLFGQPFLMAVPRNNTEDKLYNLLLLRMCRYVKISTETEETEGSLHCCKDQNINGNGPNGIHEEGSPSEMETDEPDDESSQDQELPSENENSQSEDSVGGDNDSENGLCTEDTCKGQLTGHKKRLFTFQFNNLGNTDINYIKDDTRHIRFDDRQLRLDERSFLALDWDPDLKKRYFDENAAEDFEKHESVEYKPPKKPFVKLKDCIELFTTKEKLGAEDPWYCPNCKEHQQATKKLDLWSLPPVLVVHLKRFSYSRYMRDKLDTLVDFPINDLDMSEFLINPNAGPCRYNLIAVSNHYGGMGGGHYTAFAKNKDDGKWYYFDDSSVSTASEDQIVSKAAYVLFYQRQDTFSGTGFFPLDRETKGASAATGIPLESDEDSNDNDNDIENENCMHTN
The gist of the method:
as §1

In assay [10] the target is USP16 (UniProt Q9Y5T5). The method in brief: as §1
USP16, sequence (Q9Y5T5 whole entry, looked up): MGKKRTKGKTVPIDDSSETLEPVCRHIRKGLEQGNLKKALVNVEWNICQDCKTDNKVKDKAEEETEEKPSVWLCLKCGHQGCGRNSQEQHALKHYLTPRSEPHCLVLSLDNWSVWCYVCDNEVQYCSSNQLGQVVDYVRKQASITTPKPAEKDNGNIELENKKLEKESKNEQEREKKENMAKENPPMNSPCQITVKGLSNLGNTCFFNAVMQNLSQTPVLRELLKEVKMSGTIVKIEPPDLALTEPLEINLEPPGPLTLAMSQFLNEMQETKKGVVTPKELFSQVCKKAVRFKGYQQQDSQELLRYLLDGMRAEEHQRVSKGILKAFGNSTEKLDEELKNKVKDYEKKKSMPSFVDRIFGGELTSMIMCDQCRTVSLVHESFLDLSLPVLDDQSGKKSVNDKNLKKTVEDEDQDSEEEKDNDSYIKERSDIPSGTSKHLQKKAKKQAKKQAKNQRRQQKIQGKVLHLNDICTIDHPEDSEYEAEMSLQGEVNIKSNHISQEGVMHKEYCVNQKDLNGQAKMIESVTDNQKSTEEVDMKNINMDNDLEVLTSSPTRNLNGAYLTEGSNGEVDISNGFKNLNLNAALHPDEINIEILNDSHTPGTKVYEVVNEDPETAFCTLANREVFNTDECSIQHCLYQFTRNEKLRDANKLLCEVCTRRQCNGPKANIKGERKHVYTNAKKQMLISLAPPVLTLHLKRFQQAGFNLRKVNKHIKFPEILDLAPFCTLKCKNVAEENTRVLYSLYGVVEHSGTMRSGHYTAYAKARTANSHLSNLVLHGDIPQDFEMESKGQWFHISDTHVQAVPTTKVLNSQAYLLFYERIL

Values without a mark were called inactive.

UCHL1, sequence (P09936 whole entry, looked up): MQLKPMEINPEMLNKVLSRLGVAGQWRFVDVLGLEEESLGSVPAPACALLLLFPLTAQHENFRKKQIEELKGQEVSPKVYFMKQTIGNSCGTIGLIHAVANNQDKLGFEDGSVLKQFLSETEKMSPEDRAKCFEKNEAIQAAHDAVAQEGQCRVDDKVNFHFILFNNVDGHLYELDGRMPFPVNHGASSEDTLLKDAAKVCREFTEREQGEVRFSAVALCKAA

On to `O=C(CCl)N[C@H]1CCS(=O)(=O)c2ccccc21`, for which the “log2 ratio of Biotin-Ahx-Ub-VS probe labelling” value is -0.0586 in assay [1]; -1.71 (active) in assay [2]; 0.0359 in [3]; -0.0772 in assay [4]; -1.5 (active) in assay [5]; 0.351 in assay [6]. The “log2 ratio of Biotin-Ahx-Ub-VS probe labelling” value was -0.0806 in assay [7], -0.109 in assay [8], -0.195 in assay [9] and -0.601 in [10].

The values are drawn from the supplement of paper PMC11732987, “Enantioselective OTUD7B fragment discovery through chemoproteomics screening and high-throughput optimisation” (Communications Chemistry, 2025).
